In the supplement of paper PMC9588786 one finds relative cell viability data, which are given here for 38 compounds.

Values joined by “and” are separate entries in the source; they are usually repeats but may differ in a detail not shown here. Identical values can stand only once. ± gives the standard deviation of the averaged measurements.
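Further: viability read as CCK-8 absorbance at 450 nm in cells co-exposed to the GPX4 inhibitor RSL3, relative to a 0.01% DMSO vehicle control.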

This assay has as its system HT-1080. The assay is described as follows: relative cell viability with RSL3 co-treatment (fraction of control); higher = stronger protection from RSL3-induced ferroptosis (higher viability). As to conditions: 10 µM.
For `O=C(NCc1ccccc1)c1csc(Nc2ccncn2)n1` [Thiazovivin], the relative cell viability is 0.557 ± 0.24.
Regarding `CN1CCN(c2cccc(Nc3nc4c(-c5ccc(S(C)(=O)=O)cc5)cccn4n3)c2)CC1`, the relative cell viability is 1.21 ± 0.03.
For the compound `O=C(NOC[C@H](O)CO)c1ccc(F)c(F)c1Nc1ccc(I)cc1F`, the relative cell viability is 0.897 ± 0.032.
`CCOc1cc(C(=O)N2CCC(N3CCN(C)CC3)CC2)ccc1Nc1ncc2c(n1)N(C1CCCC1)c1ccccc1C(=O)N2C`: the relative cell viability stood at 0.457 ± 0.031.
Consider `COc1ccc(S(=O)(=O)N(CCO)c2ccccc2CN(C)C/C=C/c2ccc(Cl)cc2)cc1` [KN-93 Phosphate], for which the relative cell viability is 0.813 ± 0.011.
As for `Cn1cnc(N)c2ncnc1-2` [3-Methyladenine (3-MA)], the relative cell viability came to 0.76 ± 0.078.
Regarding `Oc1c2ccccc2c2c3c(cccc13)N=N2`, the relative cell viability is 0.71 ± 0.036.
On to `CNc1nc(Nc2cn(C(C)(C)C#N)nc2C)ncc1C(F)(F)F`, for which the relative cell viability was found to be 0.757 ± 0.1.
`C=CCc1ccc(O)c(-c2ccc(O)c(CC=C)c2)c1` [Honokiol]: the relative cell viability stood at 0.85 ± 0.04.
The figure for `C=CC(=O)Nc1cccc(Nc2nc(Nc3ccc(N4CCN(C(C)=O)CC4)cc3OC)ncc2C(F)(F)F)c1` [Rociletinib (CO-1686, AVL-301)] is 0.573 ± 0.2; for `NC1(c2ccc(-c3nc4ccn5c(=O)[nH]nc5c4cc3-c3ccccc3)cc2)CCC1` it is 0.467 ± 0.1; for `CCCS(=O)(=O)Nc1ccc(F)c(C(=O)c2c[nH]c3ncc(-c4ccc(Cl)cc4)cc23)c1F` [Vemurafenib (PLX4032, RG7204)] it is 0.323 ± 0.091.
On to `Cc1ccc(C(=O)Nc2ccc(CN3CCN(C)CC3)c(C(F)(F)F)c2)cc1C#Cc1cnc2cccnn12`, for which the relative cell viability stood at 0.64 ± 0.11.
In the case of `CC(=O)c1c(C)c2cnc(Nc3ccc(N4CCNCC4)cn3)nc2n(C2CCCC2)c1=O`, the relative cell viability came to 0.623 ± 0.074.
The figure for `O=C1NC(=O)C(c2ccccc2[N+](=O)[O-])=C1Nc1ccc(O)c(Cl)c1` is 0.847 ± 0.031; for `CCNc1nc(Nc2cc(F)c(C(=O)N3CCOCC3)cc2OC)ncc1C(F)(F)F` it is 0.69 ± 0.089; for `COc1cc2nccc(Oc3ccc(NC(=O)C4(C(=O)Nc5ccc(F)cc5)CC4)cc3)c2cc1OC` [Cabozantinib malate (XL184)] it is 0.8 ± 0.017.
The figure for `Cc1cc2c(F)c(Oc3ncnn4cc(OC[C@@H](C)O)c(C)c34)ccc2[nH]1` is 0.753 ± 0.078.
Consider `Cc1ccc(F)c(NC(=O)Nc2ccc(-c3cccc4[nH]nc(N)c34)cc2)c1` [Linifanib (ABT-869)], for which the relative cell viability amounted to 0.36 ± 0.046.
On to `CC[C@@H]1C(=O)N(C)c2cnc(Nc3ccc(C(=O)NC4CCN(C)CC4)cc3OC)nc2N1C1CCCC1`, for which the relative cell viability was 0.553 ± 0.031.
As to `CNC(=O)c1cc(Oc2ccc(NC(=O)Nc3ccc(Cl)c(C(F)(F)F)c3)c(F)c2)ccn1` [Regorafenib (BAY 73-4506)], the relative cell viability was 0.483 ± 0.086.
In the case of `O=C(O)c1ccc(Nc2ncc3c(n2)-c2ccc(Cl)cc2C(c2c(F)cccc2F)=NC3)cc1`, the relative cell viability amounted to 0.433 ± 0.045.
For `CN1CCC(Nc2nc(Nc3ccc(Oc4ccccc4)cc3)c3c(=O)[nH]cc(Br)c3n2)CC1`, the relative cell viability was 0.68 ± 0.087.
On to `CNCc1ccc(-c2cc(-c3nc(-c4ccc(S(=O)(=O)C(C)C)cc4)cnc3N)on2)cc1`, for which the relative cell viability was determined as 0.47 ± 0.026.
The figure for `Nc1nc(Nc2ccc(S(N)(=O)=O)cc2)nn1C(=O)c1c(F)cccc1F` is 0.53 ± 0.095; for `CN(c1ncccc1CNc1nc(Nc2ccc3c(c2)CC(=O)N3)ncc1C(F)(F)F)S(C)(=O)=O` it is 0.763 and 0.527; for `Cc1ccc(Nc2nccc(N(C)c3ccc4c(C)n(C)nc4c3)n2)cc1S(N)(=O)=O` it is 0.597 ± 0.15.
On to `C[C@@]1(C(=O)Nc2ccc(F)nc2)CCCN1c1nc(Nc2cc(C3CC3)n[nH]2)c2cccn2n1`, for which the relative cell viability stood at 0.483 ± 0.05.
For the compound `CC(C)(C)c1ccc(S(=O)(=O)/C=C/C#N)cc1`, the relative cell viability amounted to 0.707 ± 0.015.
Turning to `N#Cc1c(Oc2ccc(F)c(NC(=O)Cc3cccc(C(F)(F)F)c3)c2)ccc2nc(NC(=O)C3CC3)sc12`, the relative cell viability amounted to 0.797 ± 0.032.
On to `O=C(O)[C@]1(Cc2cccc(Nc3nccs3)n2)CC[C@@H](Oc2cccc(Cl)c2F)CC1`, for which the relative cell viability is 1.02 ± 0.14.
On to `O=C(Nc1cc(C(F)(F)F)cc(C(F)(F)F)c1)c1cc(Cl)ccc1O`, for which the relative cell viability was 0.537 ± 0.06.
Take `Fc1cc(-c2cccc3ncc(-c4cnn(C5CCNCC5)c4)nc23)cc(F)c1CN1CCOCC1`: the relative cell viability worked out at 0.787 ± 0.058.
For `CCCNC(=O)c1cn2ncnc(Nc3cc(C(=O)NC4CC4)ccc3C)c2c1C`, the relative cell viability was 0.78 ± 0.04.
With `CO[C@@H](C)Cn1c(=O)n(C)c2cnc3ccc(-c4cncc(C(C)(C)O)c4)cc3c21`, the relative cell viability worked out at 0.457 ± 0.13.
For `O=c1ncn2nc(Sc3ccc(F)cc3F)ccc2c1-c1c(Cl)cccc1Cl`, the relative cell viability worked out at 0.5 ± 0.14.
As for `COc1ccc(-c2ccc3c(N4CCOC[C@@H]4C)nc(N4CCOC[C@@H]4C)nc3n2)cc1CO`, the relative cell viability was 0.893 ± 0.13.
Regarding `NC(=O)c1cnc(N[C@@H]2CCCC[C@@H]2N)nc1Nc1cccc(-n2nccn2)c1`, the relative cell viability worked out at 0.56 ± 0.11.
